Experimental data from article PMC7862700, “An all-to-all approach to the identification of sequence-specific readers for epigenetic DNA modifications on cytosine”.

Tests used:
Assay in all cases: DAPPL (digital affinity profiling via proximity ligation, sequencing); 10 mM Tris-HCl pH 7.5, 50 mM NaCl, 1 mM DTT, 4% glycerol, room temperature, 30 min; GST-TFs on glutathione beads, 16-mer random dsDNA library, 0.1% formaldehyde crosslink after washing; high values mean tight binding
FLI1 = target: T1, FLI1 (Homo sapiens, UniProt Q01543 1-452); details: protein: recombinant; tags: N-terminal GST; dsDNA, one strand shown
T1 sequence: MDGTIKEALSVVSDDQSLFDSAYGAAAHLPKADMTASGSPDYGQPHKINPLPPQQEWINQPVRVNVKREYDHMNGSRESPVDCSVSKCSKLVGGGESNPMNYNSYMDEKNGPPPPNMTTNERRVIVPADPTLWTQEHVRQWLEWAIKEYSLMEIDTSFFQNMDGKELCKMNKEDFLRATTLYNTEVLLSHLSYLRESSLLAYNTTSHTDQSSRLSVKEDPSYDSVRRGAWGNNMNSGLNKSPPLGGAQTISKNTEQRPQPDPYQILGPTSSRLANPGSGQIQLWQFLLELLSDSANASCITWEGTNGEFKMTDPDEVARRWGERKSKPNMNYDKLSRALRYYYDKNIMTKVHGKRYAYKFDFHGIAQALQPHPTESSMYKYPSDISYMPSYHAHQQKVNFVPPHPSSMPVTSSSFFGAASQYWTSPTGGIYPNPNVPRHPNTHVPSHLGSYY
In short: (§1)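 A tag-only sample was pooled with DNA-barcoded human transcription factors that had been expressed in yeast as GST fusions and captured on glutathione beads. The pools were incubated for 30 min at room temperature with 200 nmole of a random double-stranded 16-mer DNA library in Tris/NaCl/DTT/glycerol buffer, then washed, crosslinked with 0.1% formaldehyde, proximity-ligated (BsaI/T4 ligase, 1 h, 37 °C), PCR-amplified and sequenced on an Illumina NextSeq500. Binding signal is each hexamer's read frequency for a factor divided by its frequency for the tag-only sample.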

ELK1 = target: T2, ELK1 (Homo sapiens, UniProt P19419 1-428); details: protein: recombinant; tags: N-terminal GST; dsDNA, one strand shown
T2 sequence: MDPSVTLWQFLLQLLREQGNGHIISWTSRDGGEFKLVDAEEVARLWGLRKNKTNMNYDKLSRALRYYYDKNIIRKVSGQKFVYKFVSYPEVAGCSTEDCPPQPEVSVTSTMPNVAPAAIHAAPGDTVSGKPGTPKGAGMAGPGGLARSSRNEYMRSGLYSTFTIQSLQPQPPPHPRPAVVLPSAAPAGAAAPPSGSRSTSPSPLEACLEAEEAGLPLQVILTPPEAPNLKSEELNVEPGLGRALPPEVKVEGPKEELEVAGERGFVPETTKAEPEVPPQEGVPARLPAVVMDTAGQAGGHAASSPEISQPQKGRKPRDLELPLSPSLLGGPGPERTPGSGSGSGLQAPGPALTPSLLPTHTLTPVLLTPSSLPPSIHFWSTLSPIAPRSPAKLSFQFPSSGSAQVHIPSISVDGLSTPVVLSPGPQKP
In short: as §1

GABPA = target: T3, GABPA (Homo sapiens, UniProt Q06546 1-454); details: protein: recombinant; tags: N-terminal GST; dsDNA, one strand shown
T3 sequence: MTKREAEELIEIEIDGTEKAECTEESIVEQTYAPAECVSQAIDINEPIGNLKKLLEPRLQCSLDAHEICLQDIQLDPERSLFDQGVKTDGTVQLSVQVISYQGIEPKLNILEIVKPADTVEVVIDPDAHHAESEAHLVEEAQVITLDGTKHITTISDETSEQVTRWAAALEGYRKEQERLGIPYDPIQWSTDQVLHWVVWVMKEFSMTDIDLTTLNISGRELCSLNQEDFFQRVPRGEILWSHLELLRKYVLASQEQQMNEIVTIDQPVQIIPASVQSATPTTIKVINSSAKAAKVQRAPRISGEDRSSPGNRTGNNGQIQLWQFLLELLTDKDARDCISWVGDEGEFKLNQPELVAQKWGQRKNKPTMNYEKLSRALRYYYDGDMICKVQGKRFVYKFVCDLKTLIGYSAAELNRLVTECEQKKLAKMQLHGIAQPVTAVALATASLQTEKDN
In short: as §1

ERG = target: T4, ERG (Homo sapiens, UniProt P11308 1-479); details: protein: recombinant; tags: N-terminal GST; dsDNA, one strand shown
T4 sequence: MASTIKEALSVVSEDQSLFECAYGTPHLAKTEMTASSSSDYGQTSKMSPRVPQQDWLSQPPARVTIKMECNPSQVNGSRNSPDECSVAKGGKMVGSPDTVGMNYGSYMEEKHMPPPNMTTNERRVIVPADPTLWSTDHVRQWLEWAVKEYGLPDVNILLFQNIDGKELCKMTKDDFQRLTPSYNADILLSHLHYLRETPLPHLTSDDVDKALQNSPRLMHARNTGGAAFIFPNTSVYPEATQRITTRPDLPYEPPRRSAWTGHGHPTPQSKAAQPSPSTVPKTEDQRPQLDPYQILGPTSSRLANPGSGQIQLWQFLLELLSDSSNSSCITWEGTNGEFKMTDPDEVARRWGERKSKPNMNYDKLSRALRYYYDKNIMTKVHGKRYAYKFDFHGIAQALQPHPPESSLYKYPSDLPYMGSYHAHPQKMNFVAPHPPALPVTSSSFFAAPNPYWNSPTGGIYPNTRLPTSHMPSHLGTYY
In short: as §1

ELF1 = ELF1 (Homo sapiens, UniProt P32519 1-619); details: protein: recombinant; tags: N-terminal GST; dsDNA, one strand shown
ELF1, sequence (P32519 whole entry): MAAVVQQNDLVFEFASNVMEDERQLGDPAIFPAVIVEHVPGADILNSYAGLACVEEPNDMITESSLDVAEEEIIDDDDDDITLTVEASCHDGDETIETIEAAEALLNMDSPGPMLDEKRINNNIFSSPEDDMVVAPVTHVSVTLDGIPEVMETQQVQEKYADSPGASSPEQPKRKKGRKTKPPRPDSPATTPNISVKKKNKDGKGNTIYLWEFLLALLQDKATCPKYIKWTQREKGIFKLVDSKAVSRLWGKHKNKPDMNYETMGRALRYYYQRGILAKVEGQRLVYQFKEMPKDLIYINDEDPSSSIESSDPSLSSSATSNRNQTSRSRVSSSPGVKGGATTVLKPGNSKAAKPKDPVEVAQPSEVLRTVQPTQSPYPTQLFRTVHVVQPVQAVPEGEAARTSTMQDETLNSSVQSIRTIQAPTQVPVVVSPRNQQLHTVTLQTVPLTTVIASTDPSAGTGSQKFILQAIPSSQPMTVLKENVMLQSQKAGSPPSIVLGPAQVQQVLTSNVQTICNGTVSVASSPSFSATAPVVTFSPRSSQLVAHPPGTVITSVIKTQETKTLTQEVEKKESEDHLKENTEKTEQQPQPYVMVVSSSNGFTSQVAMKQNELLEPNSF
In short: as §1

EHF = target: T5, EHF (Homo sapiens, UniProt Q9NZC4 1-300); details: protein: recombinant; tags: N-terminal GST; dsDNA, one strand shown
T5 sequence: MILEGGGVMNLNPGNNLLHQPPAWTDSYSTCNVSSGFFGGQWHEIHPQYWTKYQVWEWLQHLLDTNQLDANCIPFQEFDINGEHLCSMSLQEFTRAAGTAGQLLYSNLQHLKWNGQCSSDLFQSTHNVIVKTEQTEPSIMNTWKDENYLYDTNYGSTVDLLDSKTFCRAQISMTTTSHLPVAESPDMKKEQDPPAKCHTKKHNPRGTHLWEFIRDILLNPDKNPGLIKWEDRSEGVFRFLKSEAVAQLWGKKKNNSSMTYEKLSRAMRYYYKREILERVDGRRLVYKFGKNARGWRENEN
In short: as §1

SPI1 = SPI1 (Homo sapiens, UniProt P17947 1-270); details: protein: recombinant; tags: N-terminal GST; dsDNA, one strand shown
In short: as §1

SPIB = SPIB (Homo sapiens, UniProt Q01892 1-262); details: protein: recombinant; tags: N-terminal GST; dsDNA, one strand shown
SPIB, sequence (Q01892 whole entry): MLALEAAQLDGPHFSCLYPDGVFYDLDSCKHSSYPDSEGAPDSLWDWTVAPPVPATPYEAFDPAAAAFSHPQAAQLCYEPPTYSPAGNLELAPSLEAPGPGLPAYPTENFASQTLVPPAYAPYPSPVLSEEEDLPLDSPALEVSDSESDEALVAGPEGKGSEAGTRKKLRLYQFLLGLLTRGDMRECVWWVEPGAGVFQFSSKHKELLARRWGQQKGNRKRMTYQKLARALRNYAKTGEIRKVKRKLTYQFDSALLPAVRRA
In short: as §1

ELK3 = target: T6, ELK3 (Homo sapiens, UniProt P41970 1-407); details: protein: recombinant; tags: N-terminal GST; dsDNA, one strand shown
T6 sequence: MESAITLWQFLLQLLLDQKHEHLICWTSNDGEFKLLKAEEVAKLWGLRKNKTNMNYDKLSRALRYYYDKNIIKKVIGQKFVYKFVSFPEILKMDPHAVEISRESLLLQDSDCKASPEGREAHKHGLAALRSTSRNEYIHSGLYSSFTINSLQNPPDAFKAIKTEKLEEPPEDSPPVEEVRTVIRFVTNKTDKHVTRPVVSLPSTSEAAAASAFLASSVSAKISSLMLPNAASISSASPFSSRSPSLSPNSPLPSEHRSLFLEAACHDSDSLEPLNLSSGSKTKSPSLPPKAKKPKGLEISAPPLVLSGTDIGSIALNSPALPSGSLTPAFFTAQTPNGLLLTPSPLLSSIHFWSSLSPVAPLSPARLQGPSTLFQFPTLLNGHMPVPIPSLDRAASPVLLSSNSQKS
In short: as §1

FEV = target: T7, FEV (Homo sapiens, UniProt Q99581 1-238); details: protein: recombinant; tags: N-terminal GST; dsDNA, one strand shown
T7 sequence: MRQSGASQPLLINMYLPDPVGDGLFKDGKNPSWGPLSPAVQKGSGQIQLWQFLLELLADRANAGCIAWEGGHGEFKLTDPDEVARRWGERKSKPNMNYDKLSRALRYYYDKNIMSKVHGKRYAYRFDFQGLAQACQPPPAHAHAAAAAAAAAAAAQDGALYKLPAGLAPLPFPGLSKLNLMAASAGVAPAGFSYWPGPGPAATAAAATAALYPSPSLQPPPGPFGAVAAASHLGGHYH
In short: as §1

ETV5 = ETV5 (Homo sapiens, UniProt P41161 1-510); details: protein: recombinant; tags: N-terminal GST; dsDNA, one strand shown
ETV5, sequence (P41161 whole entry): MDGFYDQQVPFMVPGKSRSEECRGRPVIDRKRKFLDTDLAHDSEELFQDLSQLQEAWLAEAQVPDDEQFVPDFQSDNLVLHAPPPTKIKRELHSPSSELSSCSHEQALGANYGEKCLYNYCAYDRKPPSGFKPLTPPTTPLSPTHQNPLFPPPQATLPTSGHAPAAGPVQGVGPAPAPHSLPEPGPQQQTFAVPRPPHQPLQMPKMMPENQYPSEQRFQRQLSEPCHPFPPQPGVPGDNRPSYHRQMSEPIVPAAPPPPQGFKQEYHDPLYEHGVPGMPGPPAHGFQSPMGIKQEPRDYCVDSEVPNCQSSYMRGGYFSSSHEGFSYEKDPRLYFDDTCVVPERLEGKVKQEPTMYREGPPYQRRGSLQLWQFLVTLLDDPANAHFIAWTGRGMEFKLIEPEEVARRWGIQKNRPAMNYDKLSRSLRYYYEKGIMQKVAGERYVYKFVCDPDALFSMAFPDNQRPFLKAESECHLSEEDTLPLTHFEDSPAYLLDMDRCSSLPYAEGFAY
In short: as §1

HSF1 = HSF1 (Homo sapiens, UniProt Q00613 1-529); details: protein: recombinant; tags: N-terminal GST; chain copies: 3; dsDNA, one strand shown
HSF1, sequence (Q00613 whole entry): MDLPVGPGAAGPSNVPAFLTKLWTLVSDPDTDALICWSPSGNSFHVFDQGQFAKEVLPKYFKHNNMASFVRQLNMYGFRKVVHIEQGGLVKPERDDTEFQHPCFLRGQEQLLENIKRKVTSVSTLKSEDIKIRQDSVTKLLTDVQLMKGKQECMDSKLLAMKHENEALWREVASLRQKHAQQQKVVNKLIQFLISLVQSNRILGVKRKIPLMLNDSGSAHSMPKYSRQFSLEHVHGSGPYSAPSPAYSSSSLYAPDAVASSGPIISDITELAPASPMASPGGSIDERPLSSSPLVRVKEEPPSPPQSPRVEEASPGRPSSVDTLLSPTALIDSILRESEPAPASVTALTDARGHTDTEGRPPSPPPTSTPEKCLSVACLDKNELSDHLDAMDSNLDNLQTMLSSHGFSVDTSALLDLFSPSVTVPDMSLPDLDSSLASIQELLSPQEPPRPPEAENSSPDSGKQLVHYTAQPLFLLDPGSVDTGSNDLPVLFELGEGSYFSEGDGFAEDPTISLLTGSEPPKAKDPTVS
In short: as §1

ELF4 = ELF4 (Homo sapiens, UniProt Q99607 1-663); details: protein: recombinant; tags: N-terminal GST; dsDNA, one strand shown
ELF4, sequence (Q99607 whole entry): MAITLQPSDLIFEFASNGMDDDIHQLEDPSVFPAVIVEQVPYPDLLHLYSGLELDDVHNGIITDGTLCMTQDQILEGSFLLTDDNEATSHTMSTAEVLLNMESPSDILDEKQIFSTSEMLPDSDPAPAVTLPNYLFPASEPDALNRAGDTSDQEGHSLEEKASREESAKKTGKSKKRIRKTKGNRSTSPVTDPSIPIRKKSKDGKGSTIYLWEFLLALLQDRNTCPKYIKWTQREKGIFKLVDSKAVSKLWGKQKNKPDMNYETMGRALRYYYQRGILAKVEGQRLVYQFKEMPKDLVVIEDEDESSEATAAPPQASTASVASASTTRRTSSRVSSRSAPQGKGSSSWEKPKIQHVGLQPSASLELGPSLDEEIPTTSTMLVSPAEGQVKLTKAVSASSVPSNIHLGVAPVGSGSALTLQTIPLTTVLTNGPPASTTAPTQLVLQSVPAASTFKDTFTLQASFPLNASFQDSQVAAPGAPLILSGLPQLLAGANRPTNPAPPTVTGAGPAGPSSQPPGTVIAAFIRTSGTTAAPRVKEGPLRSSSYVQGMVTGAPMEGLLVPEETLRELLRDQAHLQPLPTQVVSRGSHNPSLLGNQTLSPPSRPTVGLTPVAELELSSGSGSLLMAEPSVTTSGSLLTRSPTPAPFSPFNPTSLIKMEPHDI
In short: as §1

ELK4 = target: T8, ELK4 (Homo sapiens, UniProt P28324-2 1-405); details: protein: recombinant; tags: N-terminal GST; dsDNA, one strand shown
T8 sequence: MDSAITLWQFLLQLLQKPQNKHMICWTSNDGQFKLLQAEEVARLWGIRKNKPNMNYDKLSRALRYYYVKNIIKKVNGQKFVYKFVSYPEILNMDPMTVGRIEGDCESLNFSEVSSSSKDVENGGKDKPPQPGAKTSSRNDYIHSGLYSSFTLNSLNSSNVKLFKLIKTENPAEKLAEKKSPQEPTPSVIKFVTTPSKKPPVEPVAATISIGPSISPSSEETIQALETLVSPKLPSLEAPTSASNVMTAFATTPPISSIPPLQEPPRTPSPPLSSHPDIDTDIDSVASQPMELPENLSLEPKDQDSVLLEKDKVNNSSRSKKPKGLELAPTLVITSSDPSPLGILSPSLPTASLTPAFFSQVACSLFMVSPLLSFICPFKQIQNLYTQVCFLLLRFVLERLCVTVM
In short: as §1

ETV2 = target: T9, ETV2 (Homo sapiens, UniProt O00321 1-342); details: protein: recombinant; tags: N-terminal GST; dsDNA, one strand shown
T9 sequence: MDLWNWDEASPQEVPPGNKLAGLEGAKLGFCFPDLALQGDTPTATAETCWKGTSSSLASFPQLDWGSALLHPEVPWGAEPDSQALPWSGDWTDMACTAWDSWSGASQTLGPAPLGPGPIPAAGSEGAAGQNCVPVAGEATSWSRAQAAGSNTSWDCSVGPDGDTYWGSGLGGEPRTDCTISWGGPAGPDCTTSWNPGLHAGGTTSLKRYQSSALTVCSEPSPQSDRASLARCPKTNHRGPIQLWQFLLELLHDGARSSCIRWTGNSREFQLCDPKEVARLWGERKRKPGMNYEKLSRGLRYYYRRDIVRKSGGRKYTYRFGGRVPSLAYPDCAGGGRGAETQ
In short: as §1

ELF3 = target: T10, ELF3 (Homo sapiens, UniProt P78545 1-371); details: protein: recombinant; tags: N-terminal GST; dsDNA, one strand shown
T10 sequence: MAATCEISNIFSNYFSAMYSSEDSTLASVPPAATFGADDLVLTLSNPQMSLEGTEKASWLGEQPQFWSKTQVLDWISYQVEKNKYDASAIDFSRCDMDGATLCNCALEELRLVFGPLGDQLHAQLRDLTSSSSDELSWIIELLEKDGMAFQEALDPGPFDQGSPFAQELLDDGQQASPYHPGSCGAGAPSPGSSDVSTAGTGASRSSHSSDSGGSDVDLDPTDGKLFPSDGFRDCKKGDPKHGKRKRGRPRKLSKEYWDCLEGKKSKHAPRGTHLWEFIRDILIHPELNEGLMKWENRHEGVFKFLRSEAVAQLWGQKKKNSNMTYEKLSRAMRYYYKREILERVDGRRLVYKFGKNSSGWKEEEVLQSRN
In short: as §1

CRX = CRX (Homo sapiens, UniProt O43186 1-299); details: protein: recombinant; tags: N-terminal GST; dsDNA, one strand shown
CRX, sequence (O43186 whole entry): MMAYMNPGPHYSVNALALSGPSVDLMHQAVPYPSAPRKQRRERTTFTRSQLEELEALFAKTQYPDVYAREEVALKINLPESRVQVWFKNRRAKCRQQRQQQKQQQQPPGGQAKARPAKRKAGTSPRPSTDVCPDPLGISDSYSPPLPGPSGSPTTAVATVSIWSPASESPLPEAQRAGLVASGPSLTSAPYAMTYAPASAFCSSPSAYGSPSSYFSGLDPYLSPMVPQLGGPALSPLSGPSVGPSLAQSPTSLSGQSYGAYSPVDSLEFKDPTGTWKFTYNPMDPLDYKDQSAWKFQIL
In short: as §1

ETV1 = ETV1 (Homo sapiens, UniProt P50549 1-477); details: protein: recombinant; tags: N-terminal GST; dsDNA, one strand shown
ETV1, sequence (P50549 whole entry): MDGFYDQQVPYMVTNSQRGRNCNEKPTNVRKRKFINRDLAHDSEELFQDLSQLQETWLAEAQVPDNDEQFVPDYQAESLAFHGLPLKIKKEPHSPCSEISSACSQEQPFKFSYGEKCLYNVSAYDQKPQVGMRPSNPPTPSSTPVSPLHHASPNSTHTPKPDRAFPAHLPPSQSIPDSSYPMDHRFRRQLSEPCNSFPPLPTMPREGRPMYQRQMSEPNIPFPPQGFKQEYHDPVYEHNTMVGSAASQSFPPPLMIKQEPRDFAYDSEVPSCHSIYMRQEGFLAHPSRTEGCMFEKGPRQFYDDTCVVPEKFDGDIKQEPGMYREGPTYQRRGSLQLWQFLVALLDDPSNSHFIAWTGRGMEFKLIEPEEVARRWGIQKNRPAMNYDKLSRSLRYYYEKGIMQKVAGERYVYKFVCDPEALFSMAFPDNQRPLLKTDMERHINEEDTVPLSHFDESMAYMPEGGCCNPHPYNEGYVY
In short: as §1

## TACATT
FLI1
  binding signal: 1.32 fold enrichment (6-mer frequency, TF over GST control)
ELK1
  binding signal: 1.17 fold enrichment (6-mer frequency, TF over GST control)
GABPA
  binding signal: 1.23 fold enrichment (6-mer frequency, TF over GST control)
ERG
  binding signal: 1.21 fold enrichment (6-mer frequency, TF over GST control)
ELF1
  binding signal: 1.26 fold enrichment (6-mer frequency, TF over GST control)
EHF
  binding signal: 1.19 fold enrichment (6-mer frequency, TF over GST control)
SPI1
  binding signal: 1.14 fold enrichment (6-mer frequency, TF over GST control)
SPIB
  binding signal: 1.29 fold enrichment (6-mer frequency, TF over GST control)
ELK3
  binding signal: 1.23 fold enrichment (6-mer frequency, TF over GST control)
FEV
  binding signal: 1.19 fold enrichment (6-mer frequency, TF over GST control)
ETV5
  binding signal: 1.21 fold enrichment (6-mer frequency, TF over GST control)
HSF1
  binding signal: 1.25 fold enrichment (6-mer frequency, TF over GST control)
ELF4
  binding signal: 1.24 fold enrichment (6-mer frequency, TF over GST control)
ELK4
  binding signal: 1.09 fold enrichment (6-mer frequency, TF over GST control)
ETV2
  binding signal: 1.17 fold enrichment (6-mer frequency, TF over GST control)
ELF3
  binding signal: 1.11 fold enrichment (6-mer frequency, TF over GST control)
CRX
  binding signal: 1.25 fold enrichment (6-mer frequency, TF over GST control)
ETV1
  binding signal: 1.16 fold enrichment (6-mer frequency, TF over GST control)
